Results from PubChem BioAssay (NCI).
About 83,000 compounds went through this panel and 20% of them were active in at least one assay; those are over-represented in the sample as a whole.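 A percent growth of 40 corresponds to 60% growth inhibition; 0 means no net growth; -100 means all cells died. Active threshold: below 10.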 The source made the active and inactive calls.

How the values were obtained:
Assay in all cases: NCI-60 one-dose screen, 48 h (100 = growth as untreated, 0 = no growth, -100 = all killed)
HCT-15 colon = conditions: 10 µM unless noted
HT29 colon = conditions: 10 µM unless noted
SNB-75 CNS = conditions: 10 µM unless noted
SNB-19 CNS = conditions: 10 µM unless noted
U251 CNS = conditions: 10 µM unless noted
PC-3 prostate = conditions: 10 µM unless noted
SK-MEL-5 melanoma = conditions: 10 µM unless noted
UACC-62 melanoma = conditions: 10 µM unless noted
LOX IMVI melanoma = conditions: 10 µM
SK-MEL-28 melanoma = conditions: 10 µM unless noted

Measured: growth

COc1ccc(/C=C/c2nc3ccccc3nc2Nc2cccc(C)c2)cc1
inactive: HCT-15 colon 104% | HT29 colon 101% | SNB-75 CNS 99% | SNB-19 CNS 98.5% | U251 CNS 96.1% | PC-3 prostate 96.5% | SK-MEL-5 melanoma 95.7% | UACC-62 melanoma 83.4% | LOX IMVI melanoma 108% | SK-MEL-28 melanoma 108%

O=C1CCCc2cc(OCC(=O)N3CCCCC3)ccc2N1
inactive: HCT-15 colon 105% | HT29 colon 127% | SNB-75 CNS 101% | SNB-19 CNS 99.7% | U251 CNS 107% | PC-3 prostate 109% | SK-MEL-5 melanoma 104% | UACC-62 melanoma 105% | LOX IMVI melanoma 97.1% | SK-MEL-28 melanoma 119%

CCOC(=O)C1=C(N)N(c2ccccc2)C2=C(C(=O)CC(C)(C)C2)C1c1ccc(Cl)cc1Cl (stereo unspecified)
inactive: HCT-15 colon 14% | HT29 colon 35% | SNB-75 CNS 41.2% | SNB-19 CNS 28.1% | U251 CNS 27.6% | UACC-62 melanoma 27.2% | SK-MEL-28 melanoma 51.3%
active: PC-3 prostate 9.99% | SK-MEL-5 melanoma -1.66%

O=C(NN1C(=O)/C(=C/C=C/c2ccc([N+](=O)[O-])o2)SC1=S)c1ccccc1O
active: HCT-15 colon -80.3% | HT29 colon -72.2% | SNB-75 CNS -61.8% | SNB-19 CNS -96.1% | U251 CNS -99.5% | PC-3 prostate -6.66% | SK-MEL-5 melanoma -100% | UACC-62 melanoma -93.7% | LOX IMVI melanoma -91.6% | SK-MEL-28 melanoma -94.6%

N/C(=N\c1nc2ccccc2s1)NC(=O)Nc1c(Cl)cccc1Cl
inactive: HCT-15 colon 26.1% | SNB-75 CNS 27.7% | SNB-19 CNS 54.7% | U251 CNS 27.9% | PC-3 prostate 63.2% | SK-MEL-5 melanoma 22.4% | UACC-62 melanoma 23.6% | LOX IMVI melanoma 24.7% | SK-MEL-28 melanoma 50.6%
active: HT29 colon 8.87%

COc1cc2oc(-c3cccc(C(=O)Nc4ccc(Cl)cc4)c3)cc(=O)c2c(OCC(=O)N[C@@H](Cc2ccccc2)C(=O)O)c1OC
inactive: HCT-15 colon 112% | HT29 colon 112% | SNB-75 CNS 112% | SNB-19 CNS 98.2% | U251 CNS 109% | PC-3 prostate 97.5% | SK-MEL-5 melanoma 96.1% | UACC-62 melanoma 97.8% | LOX IMVI melanoma 83.4% | SK-MEL-28 melanoma 95.5%

O=C(COc1ccc2c(c1)CCCC(=O)N2)NCc1ccccc1
inactive: HCT-15 colon 42% | HT29 colon 103% | SNB-75 CNS 92.9% | SNB-19 CNS 89% | U251 CNS 90.6% | PC-3 prostate 94.9% | SK-MEL-5 melanoma 82% | UACC-62 melanoma 86.5% | LOX IMVI melanoma 78.1% | SK-MEL-28 melanoma 90.4%

CNS(=O)(=O)c1ccc(Nc2ccc(C(F)(F)F)cc2)c(-c2cn(C)cn2)c1
inactive: HCT-15 colon 34.5% | HT29 colon 49.6% | SNB-75 CNS 90.9% | SNB-19 CNS 49.5% | U251 CNS 51.1% | PC-3 prostate 57.6% | SK-MEL-5 melanoma 60.1% | UACC-62 melanoma 37.1% | LOX IMVI melanoma 43.1% | SK-MEL-28 melanoma 74.8%

Cn1cc(-c2nnc(N)nc2-c2c[nH]c3ccc(Br)cc23)c2cc(Br)cnc21
inactive: HCT-15 colon 22.4% | HT29 colon 16.6% | SNB-75 CNS 32% | SNB-19 CNS 65.5% | U251 CNS 62.4% | PC-3 prostate 38.5% | SK-MEL-5 melanoma 68% | UACC-62 melanoma 46.3% | LOX IMVI melanoma 58.7% | SK-MEL-28 melanoma 43.6%

COc1cc2oc(-c3cccc(C(=O)Nc4ccc(Cl)cc4)c3)cc(=O)c2c(OCCNC(=O)[C@H](CCC(=O)OC(C)(C)C)NC(=O)OC(C)(C)C)c1OC
inactive: HCT-15 colon 100% | HT29 colon 108% | SNB-75 CNS 74.2% | SNB-19 CNS 94.8% | U251 CNS 96.8% | PC-3 prostate 83.5% | SK-MEL-5 melanoma 89.3% | UACC-62 melanoma 82% | SK-MEL-28 melanoma 99.2%

CC1(C)CC[C@]2(C(=O)O)CC[C@]3(C)C(=CCC4[C@@]5(C)C[C@@H](O)[C@@H]6OC(c7ccccc7F)OC[C@@]6(C)C5CC[C@]43C)C2C1 (stereo partly specified)
active: HCT-15 colon 5.25% | HT29 colon 2.5% | U251 CNS 3.62% | SK-MEL-5 melanoma -34.6% | UACC-62 melanoma 0.203% | LOX IMVI melanoma -1.57%
inactive: SNB-75 CNS 29.1% | SNB-19 CNS 20.3% | PC-3 prostate 16% | SK-MEL-28 melanoma 19.7%

CN(C)c1nc(NCCNS(=O)(=O)c2ccc(C3=Nc4c(N)nc(N)nc4NC(c4ccccc4)C3)cc2)nc(Nc2ccc(F)cc2)n1 (stereo unspecified)
active: LOX IMVI melanoma 3.29%
inactive: HCT-15 colon 37.4% | HT29 colon 18.3% | SNB-75 CNS 62.5% | SNB-19 CNS 56.6% | U251 CNS 36.4% | PC-3 prostate 26.5% | SK-MEL-5 melanoma 33.7% | UACC-62 melanoma 55.9% | SK-MEL-28 melanoma 60.2%

C#CCOc1ccc(/C=N/Nc2nc(-c3cc4cc(Br)ccc4oc3=O)cs2)cc1OC
inactive: HCT-15 colon 85.4% | HT29 colon 36.1% | SNB-75 CNS 84.5% | SNB-19 CNS 49.6% | U251 CNS 12.5% | PC-3 prostate 74.2% | SK-MEL-5 melanoma 87.1% | UACC-62 melanoma 57.5% | LOX IMVI melanoma 49.5% | SK-MEL-28 melanoma 78.2%

CCCS(=O)(=O)N1CCCC(C(=O)Nc2nc3ccc(NC(=O)c4ccc(F)c(OC)c4F)cc3s2)C1 (stereo unspecified)
inactive: HCT-15 colon 37.1% | HT29 colon 54.2% | SNB-75 CNS 64.1% | SNB-19 CNS 63.7% | U251 CNS 51.5% | PC-3 prostate 37.3% | UACC-62 melanoma 45.4% | LOX IMVI melanoma 37.6% | SK-MEL-28 melanoma 59.9%
active: SK-MEL-5 melanoma -41%

N/C(=N\c1nc2ccccc2s1)NC(=O)Nc1ccc(Cl)cc1Cl
active: HCT-15 colon -25.7% | HT29 colon -90.1% | SNB-75 CNS -68.8% | SNB-19 CNS -23.5% | U251 CNS -97.9% | PC-3 prostate -2.3% | SK-MEL-5 melanoma -56.5% | UACC-62 melanoma -49.8% | LOX IMVI melanoma -96.8% | SK-MEL-28 melanoma -33.2%

CN(C)c1nc(NCCNS(=O)(=O)c2ccc(C3=Nc4c(N)nc(N)nc4NC(c4ccc(F)cc4)C3)cc2)nc(Nc2ccc(F)cc2)n1 (stereo unspecified)
active: LOX IMVI melanoma -40%
inactive: HCT-15 colon 44.7% | HT29 colon 10% | SNB-75 CNS 58.6% | SNB-19 CNS 46.1% | U251 CNS 31.6% | PC-3 prostate 18.9% | SK-MEL-5 melanoma 21.3% | UACC-62 melanoma 45.2% | SK-MEL-28 melanoma 55.4%

Nc1nc(-c2ccccc2)c(N=Nc2ccc([N+](=O)[O-])cc2Cl)s1
inactive: HCT-15 colon 68.1% | HT29 colon 96.2% | SNB-75 CNS 85.7% | SNB-19 CNS 96.3% | U251 CNS 82.5% | PC-3 prostate 77.7% | SK-MEL-5 melanoma 42.5% | UACC-62 melanoma 57.8% | LOX IMVI melanoma 98% | SK-MEL-28 melanoma 89.1%

CC1(C)CC[C@]2(C(=O)O)CC[C@]3(C)C(=CCC4[C@@]5(C)C[C@@H](O)[C@@H]6OC(c7cccc(Br)c7)OC[C@@]6(C)C5CC[C@]43C)C2C1 (stereo partly specified)
inactive: HCT-15 colon 20.7% | HT29 colon 21.5% | SNB-75 CNS 85.1% | SNB-19 CNS 47.1% | U251 CNS 22.9% | PC-3 prostate 25.3% | SK-MEL-5 melanoma 41.3% | UACC-62 melanoma 55.5% | LOX IMVI melanoma 16.5% | SK-MEL-28 melanoma 74.2%

N/C(=N\c1nc2ccccc2s1)NC(=O)Nc1ccccc1Br
inactive: PC-3 prostate 34.6% | SK-MEL-28 melanoma 28.5%
active: HCT-15 colon -4.76% | HT29 colon -61.1% | SNB-75 CNS -33.3% | SNB-19 CNS 2.22% | U251 CNS -53.3% | SK-MEL-5 melanoma -55.3% | UACC-62 melanoma -7.53% | LOX IMVI melanoma -75.7%

Cc1cccc(Nc2nc3ccccc3nc2/C=C/c2ccc(F)cc2)c1
inactive: HCT-15 colon 95.6% | HT29 colon 86.4% | SNB-75 CNS 91.9% | SNB-19 CNS 92.8% | U251 CNS 94% | PC-3 prostate 89.1% | SK-MEL-5 melanoma 88% | UACC-62 melanoma 74.7% | LOX IMVI melanoma 101% | SK-MEL-28 melanoma 101%

C=C1CCC2C3(C)COC(c4cc(F)cc(F)c4)OC3CCC2(C)C1CC(O)C1=CCOC1=O (stereo unspecified)
active: HCT-15 colon 7.8%
inactive: HT29 colon 27.2% | SNB-75 CNS 38.1% | SNB-19 CNS 88.6% | U251 CNS 69.1% | PC-3 prostate 25.8% | SK-MEL-5 melanoma 77.8% | UACC-62 melanoma 68.8% | SK-MEL-28 melanoma 46.7%

O=C1CC(Sc2n[nH]c(-c3ccncc3)n2)C(=O)N1c1ccc(Br)cc1 (stereo unspecified)
inactive: HCT-15 colon 102% | HT29 colon 112% | SNB-75 CNS 106% | SNB-19 CNS 96.1% | U251 CNS 107% | PC-3 prostate 118% | SK-MEL-5 melanoma 115% | UACC-62 melanoma 96.9% | SK-MEL-28 melanoma 108%
